25 compounds from ChEMBL document CHEMBL4888484, “Replenishing the malaria drug discovery pipeline: Screening and hit evaluation of the MMV Hit Generation Library 1 (HGL1) against asexual blood stage Plasmodium falciparum ,using a nano luciferase reporter read-out” (2022) can be followed below.

As a reminder, the % Inhibition is the relative decrease from the control value, in per cent.

The structures appear in SMILES notation. In all, about 150,000 compounds went through this assay and about 540 (0.36%) showed an effect of 50% or more. What follows is part of a selection rich in strong results, with near analogues and random picks from the rest.

This assay relates to Plasmodium falciparum. In words: Primary screen in NF54 nanoGlo assay, in single point, at 2uM, 72h; a lower Z score goes with more inhibition. The assay is classed as functional, Erythrocyte. The conditions noted are these: timepoint 72 hour.
For `O=C(Nc1cccc(Cl)c1)Nc1nnc2cccc(Cl)n12`, the “% Inhibition” value is reported as -18% and the Z score amounted to 2.03.
For `CN(CC(C)(CO)CO)C(=O)c1ccsc1`, in that order: 6% and -0.9.
In the case of `CCC(=O)NCc1nc2c(n1C)CN(C(=O)c1ccc(CC)cc1)CC2`, the “% Inhibition” value is 2% and the Z score is given as -0.2.
With `Cc1nc(-c2c(C)c(C)nn(C)c2=O)sc1C(=O)NC[C@H](C)N1CCc2ccccc21`, the “% Inhibition” value is on record as 31% and the Z score turned out to be -3.46.
For `CCc1cccc(C)c1NC(=O)Cn1cc(-c2ccccc2)c2ncn(CC)c(=O)c21`, in that order: 4% and -0.57.
In the case of `COc1ccc(Cl)cc1-c1c(N2CCCC2)cn[nH]c1=O`, the “% Inhibition” value is 1% and the Z score came out at -0.09.
Take `Cc1ccc(-n2cc(NC(=O)c3cc(C)no3)cn2)c(C)c1`: the “% Inhibition” value is -5% and the Z score is listed as 0.56.
For the compound `Cc1cn2nc(C(=O)NCCc3ccc(S(N)(=O)=O)cc3)cc2c(=O)[nH]1`, the “% Inhibition” value is reported as -18% and the Z score came to 3.38.
On to `Cc1nnc([C@@]23COC[C@@H]2CN(C(=O)c2cccc4[nH]ccc24)C3)o1`, for which the “% Inhibition” value was -10% and the Z score was 1.33.
Consider `Cn1cc(N2C[C@@H](C(=O)NCC=Cc3cccnc3)CCC2=O)cn1`, for which the “% Inhibition” value is listed as -4% and the Z score is listed as 0.63.
Take `CC1=NN(c2ccccc2)C(=O)C12Cc1ccc(Cl)cc1N1CCCCC12` (stereo not given): the “% Inhibition” value is listed as 8% and the Z score turned out to be -1.22.
In the case of `O=C(CCc1cn(-c2ccccc2)nc1-c1ccc2c(c1)OCO2)NC[C@H]1CCCO1`, the “% Inhibition” value is on record as 0% and the Z score was 0.04.
For the compound `COc1c(C)cc(C(=O)[C@H]2CCCN(c3cc(N)ncn3)C2)cc1C`, the “% Inhibition” value is reported as 78% and the Z score is given as -15.48.
With `C[C@@H](CNc1cnc2ccccc2n1)N1CCOCC1`, the “% Inhibition” value stood at 20% and the Z score was -2.58.
Take `COCCN(CCOC)C(=O)c1cnn(C)c1`: the “% Inhibition” value is -6% and the Z score amounted to 0.88.
`Cc1nnc(OC2Cc3ccccc3C2)s1`: the “% Inhibition” value is reported as -7% and the Z score is 1.07.
Take `CC[C@H]1CN2C=NC(N3CCN(C(=O)Cc4ccccc4)CC3)=CC2=N1`: the “% Inhibition” value is given as 56% and the Z score was -2.27.
Turning to `CN(C)c1ccc(NC(=O)C2(N(Cc3ccccc3)C(=O)Cn3nnc4ccccc43)CCCCC2)cc1`, the “% Inhibition” value was found to be 51% and the Z score is 0.77.
Turning to `Cc1ccc(CN2CCN([C@H]3CCN(Cc4ccccc4)C3)CC2)nn1`, the “% Inhibition” value is on record as 6% and the Z score is -0.85.
Consider `O=C(NCc1ccc(-n2cncn2)nc1)c1ccncc1`, for which the “% Inhibition” value is listed as -19% and the Z score is reported as 1.67.
Turning to `CNC(=O)[C@@H]1CCCN1C(=O)CNC(=O)c1cccc2c1OCC2`, the “% Inhibition” value is recorded as -5% and the Z score worked out at 0.71.
For the compound `CN1C(=O)[C@@H]2CC[C@H]1CN(C1CCN(c3ncc4ccc(F)cc4n3)CC1)C2`, the “% Inhibition” value is reported as 3% and the Z score is given as -0.38.
With `CC(=O)c1ccc(S(=O)(=O)NC2(C(F)(F)F)CCOCC2)cc1`, the “% Inhibition” value is -12% and the Z score stood at 1.89.
Consider `O=c1c2cnc(N3CCc4ccccc4C3)nc2ccn1-c1ccc(Cl)c(Cl)c1`, for which the “% Inhibition” value is reported as -8% and the Z score was 1.01.
With `Cc1cccc(NC(=O)CN2CC(=O)NC[C@H]2c2ccccc2)c1C`, the “% Inhibition” value was determined as -6% and the Z score is on record as 0.77.
